Assay [1] has as its system Plasmodium falciparum Sir2 (PF13_0152, Sir2A). The assay can be described thus: Plasmodium falciparum Sir2A binding compounds – biochemical, small-molecule microarray, 635 nm fluorescence, primary screen (AID 1098).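 Note: score merges spot fluorescence intensity with its signal-to-noise ratio.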 Conditions: fluorescence 635 nm, higher = more signal.
The nature of assay [2]: probe aDKK1 binding to arrayed compounds – biochemical, biotinylated probe, 635/667 nm fluorescence, primary screen (AID 1099).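 Note: score merges 667nm spot fluorescence with signal to noise across triplicate slides.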 The following applies: small-molecule microarray, higher = more signal.
Assay [3] can be described thus: probe aCHRDL2 binding to arrayed compounds – biochemical, biotinylated probe, 635/667 nm fluorescence, primary screen (AID 1100). The following applies: small-molecule microarray, higher = more signal.
The nature of assay [4]: change in splice reporter luminescence, either direction, cell-based, HEK293, spliceosome inhibition project, primary screen (AID 1101).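 Note: HEK293 cells carrying a splicing-competent luciferase reporter gene; test concentration not given here.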 Conditions: HEK293 splicing luciferase reporter, 24 h, higher = more signal, called active from +8 up or from −8 down.
Assay [5] concerns the target Fibroblast growth factor 10 (Homo sapiens) (UniProt O15520). Kind of assay: compounds binding fibroblast growth factor 10 – biochemical, small-molecule microarray, 635 nm fluorescence, primary screen (AID 1102). The following applies: FGF10 binding, fluorescence 635 nm, higher = more signal.
Assay [6] has as its system glycogen synthase kinase-3 (GSK3A per assay name; protocol says GSK3B). The assay can be described thus: compounds binding glycogen synthase kinase-3 – biochemical, small-molecule microarray, 635 nm fluorescence, GSK3A, primary screen (AID 1103). Note: the record names both GSK3A and GSK3B. The following applies: fluorescence 635 nm, higher = more signal.
Assay [7] deals with Epidermal growth factor receptor (Homo sapiens) (UniProt P00533). Kind of assay: compounds binding epidermal growth factor receptor – biochemical, small-molecule microarray, 635 nm fluorescence, primary screen (AID 1104).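 Note: score merges 667 nm emission intensity with spot signal to noise over triplicate slides.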 The following applies: EGFR binding, higher = more signal.
Epidermal growth factor receptor (Homo sapiens), sequence (P00533 whole entry, looked up): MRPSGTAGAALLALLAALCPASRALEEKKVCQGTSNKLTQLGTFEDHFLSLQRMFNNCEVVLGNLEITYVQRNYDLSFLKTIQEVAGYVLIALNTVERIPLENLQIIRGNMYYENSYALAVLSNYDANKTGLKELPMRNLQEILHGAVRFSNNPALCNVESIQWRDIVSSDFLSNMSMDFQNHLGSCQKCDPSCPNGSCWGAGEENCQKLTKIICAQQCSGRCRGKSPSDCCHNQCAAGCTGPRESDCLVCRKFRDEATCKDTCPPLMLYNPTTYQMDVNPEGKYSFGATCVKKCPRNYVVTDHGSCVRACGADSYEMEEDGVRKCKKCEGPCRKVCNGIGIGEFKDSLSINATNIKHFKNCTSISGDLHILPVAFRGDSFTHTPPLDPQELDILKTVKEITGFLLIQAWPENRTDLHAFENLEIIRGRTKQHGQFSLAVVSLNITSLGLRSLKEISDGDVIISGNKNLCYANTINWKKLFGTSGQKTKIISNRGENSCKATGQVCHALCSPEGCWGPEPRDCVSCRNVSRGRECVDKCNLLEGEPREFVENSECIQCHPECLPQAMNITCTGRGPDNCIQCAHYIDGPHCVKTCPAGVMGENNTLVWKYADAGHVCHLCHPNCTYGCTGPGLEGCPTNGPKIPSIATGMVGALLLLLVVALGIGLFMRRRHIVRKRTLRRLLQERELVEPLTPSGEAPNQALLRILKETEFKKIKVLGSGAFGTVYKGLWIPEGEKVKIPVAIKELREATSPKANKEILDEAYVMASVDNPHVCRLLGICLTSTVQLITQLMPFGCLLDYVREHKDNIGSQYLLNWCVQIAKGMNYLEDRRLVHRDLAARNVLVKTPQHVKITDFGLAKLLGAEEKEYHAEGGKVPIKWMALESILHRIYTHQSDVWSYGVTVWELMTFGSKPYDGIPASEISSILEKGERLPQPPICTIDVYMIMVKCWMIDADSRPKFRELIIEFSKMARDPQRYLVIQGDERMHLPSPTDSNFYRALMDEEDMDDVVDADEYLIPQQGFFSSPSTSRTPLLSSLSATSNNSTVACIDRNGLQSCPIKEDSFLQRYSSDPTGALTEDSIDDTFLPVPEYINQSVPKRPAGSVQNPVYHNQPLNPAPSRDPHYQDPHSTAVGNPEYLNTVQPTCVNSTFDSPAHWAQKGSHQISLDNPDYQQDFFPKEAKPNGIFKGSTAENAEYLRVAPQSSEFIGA
The target of assay [8] is Follistatin-related protein 3 (Homo sapiens) (UniProt O95633). The assay can be described thus: compounds binding follistatin-related protein 3 – biochemical, small-molecule microarray, 635 nm fluorescence, primary screen (AID 1105).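 Note: score merges emission near 667 nm and signal to noise per printed spot across three slides.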 Conditions: FSTL3 binding, higher = more signal.
Follistatin-related protein 3 (Homo sapiens), sequence (O95633 whole entry, looked up): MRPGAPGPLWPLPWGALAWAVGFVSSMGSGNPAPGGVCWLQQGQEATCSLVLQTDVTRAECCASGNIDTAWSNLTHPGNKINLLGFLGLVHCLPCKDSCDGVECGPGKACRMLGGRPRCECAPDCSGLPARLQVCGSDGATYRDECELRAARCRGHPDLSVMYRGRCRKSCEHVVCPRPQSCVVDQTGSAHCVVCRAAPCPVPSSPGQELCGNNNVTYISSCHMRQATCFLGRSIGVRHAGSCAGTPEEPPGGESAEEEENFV
The target in assay [9] is Dickkopf-related protein 1 (Homo sapiens) (UniProt O94907). The assay can be described thus: small molecules binding DKK1 protein – biochemical, small-molecule microarray, 635 nm fluorescence scan, primary screen (AID 1106).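 Note: score merges emission near 667 nm with signal to noise over three replicate slides.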 Conditions: higher = more signal.
Dickkopf-related protein 1 (Homo sapiens), sequence (O94907 whole entry, looked up): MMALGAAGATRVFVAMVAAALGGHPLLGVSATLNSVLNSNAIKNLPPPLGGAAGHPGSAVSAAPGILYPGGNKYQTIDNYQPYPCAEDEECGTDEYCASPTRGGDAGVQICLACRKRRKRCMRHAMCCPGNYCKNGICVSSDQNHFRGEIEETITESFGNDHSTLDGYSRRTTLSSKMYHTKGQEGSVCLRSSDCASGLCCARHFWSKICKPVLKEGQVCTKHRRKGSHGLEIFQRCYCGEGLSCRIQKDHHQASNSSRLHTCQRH
The subject of assay [10] is Inhibin beta A chain (activin A). Kind of assay: small molecules binding activin A – biochemical, small-molecule microarray, 635 nm fluorescence scan, primary screen (AID 1107).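 Note: mouse activin A protein probed at 4.33 µg/mL on printed slides; score merges bound-protein fluorescence near 667 nm with spot signal-to-noise.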 Conditions: INHBA, higher = more signal.
Assay [11] relates to Human papillomavirus type 1a protein E7 (residues 44-93). The assay can be described thus: small molecules binding HPV E7 44-93 – biochemical, small-molecule microarray, residues 44-93, 635 nm fluorescence, primary screen (AID 1108).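 Note: E7 fragment applied at 1 µg/mL in TBST for 1 h at 4 C; score combines spot fluorescence with its signal to noise ratio.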 The following applies: fluorescence 635 nm, higher = more signal.
A short description of assay [12]: hepatitis C replication reporter changes, two-sided – Huh7 cells, luciferase reporter, HCV replication inhibitor project, primary screen (AID 1109).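 Note: huh7 hepatoma cells harbouring a luciferase neomycin HCV replicon reporter; luciferase luminescence as measure of HCV replicon replication; test concentration not given here.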 Conditions: Huh7 HCV replicon luciferase reporter, 48 h; higher = more signal. On the technique in general: In a reporter assay the amount or activity of a reporter protein is the signal.
Assay [13] has as its target Left-right determination factor 2 (Homo sapiens) (UniProt O00292). Kind of assay: small molecules binding LEFTY2 protein – biochemical, small-molecule microarray, 635 nm fluorescence scan, primary screen (AID 1110). Conditions: higher = more signal.
In assay [14] the target is Calmodulin-1 (Homo sapiens) (UniProt P0DP23). Kind of assay: small molecules binding calmodulin-1 with EGTA – biochemical, small-molecule microarray, Cy5-labelled CALM1, profiling panel (AID 1111).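 Note: labelled calmodulin applied in Tris saline Tween buffer holding calcium plus EGTA and DTT.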 Conditions: Cy5-CALM1 binding fluorescence, higher = more signal.
For assay [15] the target is unchanged. Kind of assay: small molecules binding Ca-loaded calmodulin-1 – biochemical, small-molecule microarray, Cy5-labelled CALM1, plus calcium, artefact control for SMM control-protein annotation, profiling panel (AID 1112).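 Note: score merges spot fluorescence with signal to noise from triplicate slides.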 The following applies: Cy5-CALM1 binding fluorescence, higher = more signal.
The nature of assay [16]: probe aWnt5a binding to arrayed compounds – biochemical, biotinylated probe, 635/667 nm fluorescence, primary screen (AID 1113).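 Note: score merges 667 nm fluorescence intensity with signal-to-noise per printed feature.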 The following applies: small-molecule microarray, higher = more signal.
The nature of assay [17]: probe aShh binding to arrayed compounds – biochemical, biotinylated probe, 635/667 nm fluorescence, primary screen (AID 1114).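 Note: probe is biotin-labelled aShh protein from a stem cell growth factor screen; measures binding of labelled protein to compounds printed on the slide; score merges feature fluorescence at 667 nm with signal-to-noise.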 Conditions: small-molecule microarray, higher = more signal.
Assay [18] in a line: probe aNog binding to arrayed compounds – biochemical, biotinylated probe, 635/667 nm fluorescence, primary screen (AID 1115).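 Note: probe is biotinylated aNog protein used at 0.15 µg/mL for 1 h at 4 C; z-score combines 667 nm fluorescence of each spot with its signal to noise.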 The following applies: small-molecule microarray, higher = more signal.
Assay [19] has as its target Torsin-1A-interacting protein 1 (Homo sapiens) (UniProt Q5JTV8). The assay can be described thus: compound microarray binding of lysate hLAP1 – cell lysate, small-molecule microarray, COS7 lysate, 635/667 nm fluorescence, primary screen (AID 1116). Conditions: 635 nm fluorescence, higher = more signal.
Assay [20] deals with Alpha-bungarotoxin (Bungarus multicinctus) (UniProt P60615). Kind of assay: compounds binding labelled alpha-BTX control protein – biochemical, small-molecule microarray, Alexa647 label, 635/667 nm fluorescence, artefact control for SMM control protein annotation, profiling panel (AID 1117). Conditions: alpha-BTX-A647 binding fluorescence, higher = more signal.
Alpha-bungarotoxin (Bungarus multicinctus), sequence (P60615 whole entry, looked up): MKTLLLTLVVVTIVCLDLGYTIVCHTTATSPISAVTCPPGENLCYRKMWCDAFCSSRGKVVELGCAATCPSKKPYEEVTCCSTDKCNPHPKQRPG

The source made the active and inactive calls.

Fibroblast growth factor 10 (Homo sapiens), sequence (O15520 whole entry, looked up): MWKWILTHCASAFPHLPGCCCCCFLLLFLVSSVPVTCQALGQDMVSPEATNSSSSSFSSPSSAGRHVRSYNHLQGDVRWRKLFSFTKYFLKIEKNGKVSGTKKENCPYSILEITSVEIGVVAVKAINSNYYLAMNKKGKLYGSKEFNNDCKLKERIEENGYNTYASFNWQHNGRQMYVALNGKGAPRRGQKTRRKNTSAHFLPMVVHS
Left-right determination factor 2 (Homo sapiens), sequence (O00292 whole entry, looked up): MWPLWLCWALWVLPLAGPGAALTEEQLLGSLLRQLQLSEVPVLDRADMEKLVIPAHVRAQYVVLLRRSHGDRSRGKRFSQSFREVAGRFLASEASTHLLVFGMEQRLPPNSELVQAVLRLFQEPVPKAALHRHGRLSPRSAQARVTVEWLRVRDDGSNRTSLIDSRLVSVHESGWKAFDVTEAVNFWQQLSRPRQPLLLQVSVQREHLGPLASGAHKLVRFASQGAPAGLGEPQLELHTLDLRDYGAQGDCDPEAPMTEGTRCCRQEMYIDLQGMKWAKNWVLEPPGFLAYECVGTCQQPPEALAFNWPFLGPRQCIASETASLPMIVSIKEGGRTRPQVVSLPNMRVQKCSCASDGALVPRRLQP
Torsin-1A-interacting protein 1 (Homo sapiens), sequence (Q5JTV8 whole entry, looked up): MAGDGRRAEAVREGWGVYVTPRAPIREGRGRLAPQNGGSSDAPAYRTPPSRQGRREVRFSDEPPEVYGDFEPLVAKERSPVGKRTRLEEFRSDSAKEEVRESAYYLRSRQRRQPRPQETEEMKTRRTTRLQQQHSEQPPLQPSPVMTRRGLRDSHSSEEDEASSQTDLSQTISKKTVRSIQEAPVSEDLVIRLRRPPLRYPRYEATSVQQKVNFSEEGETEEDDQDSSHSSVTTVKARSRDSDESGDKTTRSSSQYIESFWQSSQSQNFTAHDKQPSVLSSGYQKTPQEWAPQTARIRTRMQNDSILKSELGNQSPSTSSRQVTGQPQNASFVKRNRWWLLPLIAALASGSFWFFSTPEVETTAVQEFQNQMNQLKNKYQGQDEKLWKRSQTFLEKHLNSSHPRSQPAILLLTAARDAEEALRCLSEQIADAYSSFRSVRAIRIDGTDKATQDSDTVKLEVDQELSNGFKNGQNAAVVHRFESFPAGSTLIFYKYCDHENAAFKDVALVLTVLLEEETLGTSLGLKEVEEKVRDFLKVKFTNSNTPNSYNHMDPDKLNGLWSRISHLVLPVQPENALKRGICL

Consider `CCCC=C(CCC)[C@@H](NS(=O)(=O)c1ccc(-c2ccccc2)cc1)c1ccc(C(=O)OC)cc1`, for which the composite z-score was -0.127 in assay [1]; 0.224 in [2]; 0.516 in assay [3]; -0.632 in assay [5]; -0.84 in assay [6]; -0.243 in assay [7]. Besides, the composite z-score was -0.875 in assay [8]; -0.422 in assay [9]; 0.573 in assay [10]; 0.17 in assay [11]; 0.0185 in assay [13]; 0.601 in assay [14]. Moreover, the composite z-score in [15] was 0.581; in assay [16] it was -0.104; in [17], 0.0796; in assay [18] it was 0.119; in [19], 0.756; in assay [20], -0.214. In addition, the z-score is -2.72 (inactive) in assay [4] and -1.35 in assay [12].

`CCOC(=O)C[C@H]1[C@H](OC(=O)c2ccccc2-c2ccccc2)[C@@H](NC(=O)c2ccc(-c3ccccc3)cc2)c2cc(OCCCO)ccc2N1C(=O)Cc1ccc(OC)cc1`: the composite z-score in [1] was -0.0957; in [2] it was -0.394; in assay [3], -0.44; in assay [5], 0.295; in [6] it was -0.189; in assay [7], 0.147. For the same molecule, the composite z-score in assay [8] was 0.38; in assay [9], 0.428; in assay [10], 0.701; in assay [11], 0.295; in assay [13] it was 0.462; in assay [14] it was -0.203. Besides, the composite z-score in assay [15] was -0.499; in [16], -0.111; in assay [17], -0.0626; in [18], -0.31; in assay [19], -0.0098; in assay [20], 0.322. The values for the z-score in assay [4] and in assay [12] were -0.288 (inactive) and -2.04, respectively.

For the molecule `CCOC(=O)C1=CCC(c2cccc3ccccc23)N(S(=O)(=O)c2ccc(C)cc2)C1` (stereo not given), the composite z-score was determined as 0.471 in [1]; 0.981 in assay [2]; 0.596 in assay [3]; 0.279 in assay [5]; 0.912 in assay [6]; 0.385 in assay [7]. The composite z-score in assay [8] was 0.681; in assay [9] it was -0.141; in assay [10] it was 1.41; in assay [11], 1.09; in assay [13], 0.0938; in assay [14], 1.47. For the same molecule, the composite z-score in assay [15] was found to be 0.509; in assay [16] it was 0.0763; in assay [17], 0.203; in assay [18] it was 0.276; in assay [19] it was 0.871; in [20], 1.3. Also, the z-score in assay [4] was 0.664 (inactive); in [12], -0.874.

Regarding `COc1ccc(CCNC(=O)[C@@]2(c3ccc([N+](=O)[O-])cc3)CC(=O)N(C(C)C)[C@@H]2c2ccc(CO)cc2)cc1`, the composite z-score in [1] is 1.25; in assay [2] it was 0.716; in assay [3], 1.24; in assay [5], -0.787; in assay [6] it was -0.767; in assay [7] it was -1.57. Also, the composite z-score is -1.67 in assay [8]; -1.43 in assay [9]; -0.445 in assay [10]; 0.0008 in assay [11]; -1.6 in assay [13]; -0.63 in assay [14]. The composite z-score in assay [15] is -0.0462; in assay [16] it was -0.129; in assay [17] it was 0.0557; in assay [18], 0.132; in assay [19] it was 0.228; in assay [20] it was -0.631. For the same molecule, the z-score was -0.58 (inactive) in [4] and -0.309 in [12].

For the molecule `CO[C@H]1COC(=O)[C@H](C)COC(=O)[C@H](Cc2ccccc2)NC(=O)CC=C[C@H]1C`, the composite z-score is 1.01 in assay [1]; -0.345 in [2]; -1.3 in assay [3]; 0.245 in assay [5]; -0.232 in [6]; 0.843 in assay [7]. For the same molecule, the composite z-score in assay [8] is 1.31; in assay [9], 1.68; in [10] it was 1.26; in assay [11] it was -0.943; in [13], 1.09; in [14], -1.37. The composite z-score was -1.74 in assay [15]; 0.266 in assay [16]; 0.223 in assay [17]; 0.653 in [18]; -0.0597 in assay [19]; -0.948 in assay [20]. For the same molecule, the z-score in assay [4] was -0.857 (inactive); in assay [12], -0.56.

The record behind these values is PubChem BioAssay.
